Assay outcomes (PubChem BioAssay)
Rows were chosen to be rich in hits. Some 4.7% of all compounds tested hit in one or more screens of this group.
D1 antag: blocks dopamine activation of the human D1 receptor | 3.2% of 360,000 active | HEK293 TREx D1 cells, calcium flux, dopamine EC80; stronger effect = lower value | P21728 | activity change, negative = inhibition, % at 10 µM | AID 504652; in the data active means activity change below about -30%; further: on the % scale 0 is the no-effect control and ±100 the full control effect
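After overnight tetracycline induction at 30 C, force-coupled D1 HEK293 cells took up a no-wash calcium dye at room temperature. Compounds were added and monitored 180 s, and the response to EC80 dopamine was then recorded.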
D1 agonist: agonists of human D1 dopamine receptor. HEK293 T-REx D1 cells, calcium flux, agonist mode. P21728. 1% of 360,000 active. activation, % at 2 µM; further: 0% is about no effect
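Inducible HEK293 T-REx D1 cells, force-coupled to calcium signalling, were plated at 4000 cells/well with tetracycline and held overnight at 30 C. After no-wash calcium dye loading, compound-evoked calcium rise over 180 s flagged agonists.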
D1 potentiator: enhances dopamine response at the human D1 receptor | P21728 | HEK293 TREx D1 cells, calcium flux, dopamine EC20 potentiation | potentiation, % at 10 µM | 0.036% of 360,000 active; in the data active means potentiation above about 30%; further: 0% is about no effect
TRHR enhancer: TRH receptor (human) allosteric enhancement; P34981; TRHR cells, fluo-8 calcium fluorescence, EC20 TRH enhancement; enhancement, % at 2 µM; 0.66% of 360,000 active; in the data active means enhancement above about 30%; further: 0% is about no effect
Target sequence (P34981 whole entry, looked up): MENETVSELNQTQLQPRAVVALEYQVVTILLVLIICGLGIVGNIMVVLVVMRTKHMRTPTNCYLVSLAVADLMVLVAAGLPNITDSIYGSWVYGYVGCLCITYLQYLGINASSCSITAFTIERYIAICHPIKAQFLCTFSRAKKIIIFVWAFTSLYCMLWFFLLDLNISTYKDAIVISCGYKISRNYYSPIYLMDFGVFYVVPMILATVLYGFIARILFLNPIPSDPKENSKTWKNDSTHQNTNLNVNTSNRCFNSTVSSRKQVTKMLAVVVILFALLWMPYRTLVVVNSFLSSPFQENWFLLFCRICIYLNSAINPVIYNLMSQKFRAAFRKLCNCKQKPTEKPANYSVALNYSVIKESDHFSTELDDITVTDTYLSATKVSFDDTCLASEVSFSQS
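Enhancer read-out: after compound pinning and an initial kinetic agonist-mode read, an EC20 of TRH (10 nM final) was injected and fluo-8 calcium signal (Ex 480/Em 530) followed at 1 s/cycle for 100 cycles in TRHR-expressing cells.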
TRHR agonist: TRH receptor (human) agonism | P34981 | TRHR cells, calcium flux fluo-8, FDSS agonist mode | activation, % at 2 µM | 0.18% of 360,000 active | AID 493084; further: 0% is about no effect
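Fluo-8-loaded TRHR cells; 10 s baseline, compound added, kinetic Ca2+ fluorescence read 1/s, agonist mode.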
* marks the source's active call; other numbers are inactive results; ! = a repeat was not active. Unless noted, no stated cut-off is given here; in the data, active means activation above about 30%; inactive means the rest.

SMILES	D1 antag	D1 agonist	D1 potentiator	TRHR enhancer	TRHR agonist
C/C(=N/NC(=O)c1ccco1)c1ccc(Br)s1	-31*	1	-8	0	-1
Cc1nc(-c2ccccc2)sc1C(=O)CSc1ccc(Cl)cc1	-4	10	-2	-3	1
COc1cccc(NC(=O)N2CCC(CN3CCOCC3)CC2)c1	3	2	-3	-5	0
CCCNC(=O)C1CC(=O)N(c2ccc(OCc3ccc(F)cc3)cc2)C1 (stereo not given)	-36*	12	-8	7	2
O=C(c1cc2ccccc2oc1=O)N1CCN(c2ccc(Cl)cc2)CC1	-21	3	-6	7	2
CCOC(=O)C1=C(C)NC(=O)CC1c1ccccc1OC (stereo not given)	4	2	-7	7	-1
Cc1ccc(C)c(N2CCN(CCCNC(=O)Cn3c(-c4cccs4)cc4ccccc43)CC2)c1	10	-2	4	8	0
CC(=O)Oc1ccc(C(=O)Cc2ccc3ccccc3n2)c(O)c1C	0	32*	-2	3	10
Cc1cc(C)c(Nc2cc(S(=O)(=O)O)c(N)c3c2C(=O)c2ccccc2C3=O)c(C)c1	-15	40*	-2	3	0
CSc1nnc(-c2sccc2-n2cccc2)o1	11	0	0	0	0
Cc1cccc(Cn2c(C)nc3ccc([N+](=O)[O-])cc3c2=O)c1	-33*	10	-3	-14	1
CCOc1cc(/C=C2\SC(=S)N(NC(=O)c3cccnc3)C2=O)ccc1O	2	20	2	-4	8
CCN1C(=NCC(C)C)N[C@@H](c2cccc(F)c2)C(C(=O)OC)=C1C	-33*!	6	-2	-12	1
Cc1cccc(OCC(=O)Nc2ccccc2OCc2cc(=O)n3cc(C)ccc3n2)c1	2	0	0	-1	0
Nc1cc(N)nc(CS)n1	-54*	3	3	-2	0
Cc1ccc(NS(=O)(=O)c2ccc(C(=O)NCC(c3ccco3)N(C)C)cc2)cc1 (stereo not given)	-31*	53*	-7	6	5
O=C(Cc1cccc(F)c1)N1CCCC(CO)(Cc2ccc(F)cc2F)C1 (stereo not given)	31	-1	-3	-2	1
CCc1ccc(C(=O)NC(=S)NCc2cccnc2)cc1	-35*	3	-9	-3	-2
COc1ccc(NCC(=O)N2CCCC2)cc1Cl	-30*	2	0	3	0
COc1ccc(-n2c(=O)c3ccccc3n(Cc3ccccc3C)c2=O)c(OC)c1	-14	-1	4	2	1
N#CN=C(N)c1ccccc1	-56*!	1	3	-4	0
O=C(c1ccc2ccccc2c1)C1CCCN(S(=O)(=O)c2cccnc2)C1 (stereo not given)	-53*	10	-8	-5	-1
Cc1ccc(C(=O)NCCN2CCOCC2)cc1	13	-1	-3	0	0
CC(=O)c1ccc(NC(=O)COc2ccccc2C(=O)Nc2ccccc2)cc1	-61*	7	-11	-2	1
O=C(c1ccc(CS(=O)Cc2ccc(Cl)cc2)o1)N1CCN(c2ccccn2)CC1 (stereo not given)	-36*	1	-11	0	0
SMILES	D1 antag	D1 agonist	D1 potentiator	TRHR enhancer	TRHR agonist
COc1ccc(Cl)cc1C(=O)NCC(c1ccc(N(C)C)cc1)N1CCCC1 (stereo not given)	-6	34*	2	20	-1
COc1cccc2c1C(=O)c1ccc3ccccc3c1C2=O	-35*	1	-2	1	0
CC1=C(C)CC(C(=O)NCCCN2CCCC2=O)C(C(=O)O)C1 (stereo not given)	-5	1	-6	-8	0
O=C(CCN1C(=O)/C(=C\c2ccccc2)SC1=S)NCCCN1CCOCC1	26	0	1	4	-1
COc1cccc(-n2c(SCC(N)=O)nc3c([nH]c4ccccc43)c2=O)c1	-11	5	-5	37*	0
O=C(NCc1ccc(F)cc1)c1c(O)c2cccc3c2n(c1=O)CCC3	2	1	-4	-1	0
COc1ccc2c(c1)CCCN2C(N)=Nc1ccc(Cl)cc1	-44*	49*	-10	-9	14
CCOC(=O)C1CCN(c2ncnc3c2[nH]c2cccc(OC)c23)CC1	-11	0	-4	9	0
Cc1cccc(N2CCN(C(c3ccncc3)c3nnnn3C(C)(C)C)CC2)c1C (stereo not given)	-40*	0	-8	3	0
Cc1ccc(NC(=O)CSc2ccc(-c3ccccn3)nn2)c(C)c1	6	1	-3	-7	-1
CCCCNC(=S)Nc1cc(S(=O)(=O)N2CCCCC2)ccc1C	-37*	23	-15	-12	1
Cc1cc(O)c(C(c2cccc(F)c2)N2CCN(c3ccccc3)CC2)c(=O)n1Cc1ccco1 (stereo not given)	1	2	-4	-1	0
N#Cc1ccc(-c2cccs2)nc1SCc1c(F)cccc1Cl	4	4	-4	1	3
NC(=O)C1CC(=O)N(c2ccc(OCc3ccc(Cl)cc3)cc2)C1 (stereo not given)	-39*	18	-6	-2	1
CCN(Cc1cnn(C)c1)C(=O)c1ccc(OC2CCN(S(=O)(=O)N(C)C)CC2)cc1	-42*	9	-5	9	-2
COc1ccc(CNC(=O)c2cc3c(=O)n(Cc4cccs4)ccc3nc2C)cc1	12	1	-4	5	0
CCCCC(CC)C(=O)NCCc1ccc(S(N)(=O)=O)cc1 (stereo not given)	-4	1	-3	12	-1
NC(=O)NCc1ccccc1Cl	-38*	1	-3	-3	1
Cc1ccc(NC(=O)c2ccccc2-c2ccccc2C(=O)O)cc1	-16	0	-7	-5	0
O=C1c2cccc3c(O)ccc(c23)C(=O)N1Cc1ccco1	6	272*	0	33*	235*
Cc1ccc(CCNC(=O)Cn2ncc3c(=O)oc4ccccc4c32)cc1	10	-2	-2	-6	-1
